The list is not random: actives were taken first. Their share in the collection is about 11%.
HTT ATP protect: cytoprotection in Huntington HTT-Q103 PC12 cell model. Potency, µM (titrated, usually from 56.4 µM), actives largely listed as activators. PC12 HTT-Q103 induced, cytoprotection, ATP luminescence, 40 h. 230,000 tested, 0.14% active. AID 1471; further: nearly all actives have a fitted effect of over 45% in size
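Compounds added alongside 100 nM tebufenozide, which induces toxic Q103 huntingtin exon 1-GFP in stable PC12 cells; surviving cells quantified by luminescent ATP measurement. Medium: phenol red-free DMEM, 5% equine and 5% calf serum.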
HPGD inh: inhibitors of human 15-hydroxyprostaglandin dehydrogenase (HPGD); P15428; AID 894; 150,000 tested, 4.3% active; Potency, µM, most hits filed as inhibitors; purified HPGD, NADH fluorescence kinetic, PGE2 substrate; active means well fitted inhibition curve with a large enough effect, not every such curve was filed as active; inconclusive means small, poorly fitted or top-dose-only effect, or another doubt; inactive means no such curve, though single readings can be large or run the other way
Target sequence (P15428 whole entry, looked up): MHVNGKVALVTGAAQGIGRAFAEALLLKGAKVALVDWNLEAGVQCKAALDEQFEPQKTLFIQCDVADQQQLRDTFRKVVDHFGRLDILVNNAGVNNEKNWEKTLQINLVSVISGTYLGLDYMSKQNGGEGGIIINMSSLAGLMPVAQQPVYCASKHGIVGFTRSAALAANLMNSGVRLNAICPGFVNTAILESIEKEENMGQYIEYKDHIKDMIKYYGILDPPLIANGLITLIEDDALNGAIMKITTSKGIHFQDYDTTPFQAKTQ
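NADH formation kinetics: reaction with 30 uM PGE2 and 1 mM NAD+ (final), 20 nM enzyme, Tris-HCl pH 8 with Tween 20, after 15 min compound preincubation at room temperature. Fluorescence change, last versus first of five reads.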
PNC assembly inh: inhibitors of perinucleolar compartment assembly; activity change (PNC), negative = inhibition, % at 10 µM; PC3M PTB-GFP, PNC prevalence imaging, 16 h; active compounds read low; AID 2417; 140,000 tested, 3.1% active;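 active means readout at or below -70, meaning at least 70% loss of cells showing the perinucleolar compartment, a nuclear body marking cancer cells; inconclusive means readout between -30 and a set limit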
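Compounds are pinned in duplicate onto adhered PC3M cells stably expressing GFP-tagged PTB and incubated 16 h at 37 C. Cells are then fixed, nuclei stained with Hoechst, and PNC-positive cells counted.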
RGS12 GoLoco inh: RGS12 GoLoco-Gai1 interaction inhibition. P63096. Gai1:RGS12 GoLoco peptide FP, rhodamine, 10 min. Potency, µM (top dose mostly 61.6 µM), hits mostly inhibitors. 230,000 tested, 0.44% active; active means well fitted inhibition curve with a large enough effect, not every such curve was filed as active; inactive means no such curve, though single readings can be large or run the other way; further: nearly all actives have a fitted effect of over 30% in size
HTT aggregate: mutant huntingtin aggregation inhibition | PC12 HttQ103-GFP aggregates, Acumen cytometry, 40 h | Potency, µM (highest dose often 46.1 µM), hits mostly inhibitors | 220,000 tested, 1.1% active | AID 1688; further: nearly all actives have a fitted effect of over 60% in size
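Using laser scanning cytometry, GFP-positive aggregates were counted after lysis of PC12 cells induced with 100 nM tebufenozide to express HTT exon 1 Q103–GFP. Compounds were tested in titration.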
ALDH1A1 inh: ALDH1A1 (human) enzyme inhibition; P00352; Purified ALDH1A1, NADH fluorescence, propionaldehyde substrate; Potency, µM (top dose mostly 75.3 µM), most hits filed as inhibitors; 220,000 tested, 7.3% active; AID 1030; active means well fitted inhibition curve with a large enough effect, not every such curve was filed as active; inconclusive means small, poorly fitted or top-dose-only effect, or another doubt; inactive means no such curve, though single readings can be large or run the other way
Target sequence (P00352 whole entry, looked up): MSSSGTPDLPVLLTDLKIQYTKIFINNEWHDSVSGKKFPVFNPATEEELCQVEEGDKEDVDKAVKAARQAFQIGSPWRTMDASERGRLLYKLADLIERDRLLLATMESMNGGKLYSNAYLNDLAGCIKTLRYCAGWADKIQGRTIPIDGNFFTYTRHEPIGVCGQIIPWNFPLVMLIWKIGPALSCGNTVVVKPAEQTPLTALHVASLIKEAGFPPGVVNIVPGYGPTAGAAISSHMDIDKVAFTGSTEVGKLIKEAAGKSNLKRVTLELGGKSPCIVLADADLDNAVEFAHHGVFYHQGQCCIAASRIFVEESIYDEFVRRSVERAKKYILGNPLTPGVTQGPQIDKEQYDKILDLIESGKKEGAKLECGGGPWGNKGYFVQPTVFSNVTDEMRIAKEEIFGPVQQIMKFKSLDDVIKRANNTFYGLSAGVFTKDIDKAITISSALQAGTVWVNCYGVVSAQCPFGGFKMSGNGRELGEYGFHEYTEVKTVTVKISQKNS
Of the large screens only hits and unclear results are named; the others gave an inactive call; ! = not confirmed by another sample. Unless noted, the call rests on the fitted dose curve; in most records, active means well fitted curve in the direction sought with a large enough effect; inconclusive means small, poorly fitted or top-dose-only effect, or another doubt; inactive means no such curve, though single readings can be large; an effect the other way counts as inactive or inconclusive.

C=C(C)CNCCN	none (no result: PNC assembly inh, HTT aggregate)
O=C(O)CC/C=C\C[C@@H]1CO[C@H](c2ccccc2Cl)O[C@@H]1c1ccccc1O	none (no result: PNC assembly inh, HTT aggregate)
CCCNC(=O)c1cccc(Cn2nc(C)c(Br)c2C)c1	none
O=C1CC(c2ccco2)Cc2nc(Nc3ccc(F)cc3)ncc21 (centres undefined)	HTT aggregate inconclusive, ALDH1A1 inh 10µM
Cc1nc(N2CCOCC2)c2nc(-c3ccccc3)n(CCN(C)C)c2n1	HPGD inh inconclusive, ALDH1A1 inh inconclusive (no result: PNC assembly inh, HTT aggregate)
CCCCNCc1cc(OC)c(OCC(N)=O)cc1Br	PNC assembly inh -100
CC1(C)Cc2ccccc2-c2c1c(=O)n(Cc1ccccc1)c1nnnn21	PNC assembly inh -100, ALDH1A1 inh inconclusive
O=C(c1cc2ccccc2c(=O)o1)N1CCCC1	none
CC(C)=CC1C=C(C)C(C)C2C(=O)NNC(=O)C12 (centres undefined)	ALDH1A1 inh 3.5µM
CC(=O)Oc1cc(OC(C)=O)c2c(c1)OC(c1ccc(OC(C)=O)c(OC(C)=O)c1)C(OC(C)=O)C2 (centres undefined)	none (no result: HTT ATP protect, PNC assembly inh, HTT aggregate)
COc1ccc(-c2nc3c(c4c2C[C@H](c2ccccc2)OC4)CN(S(=O)(=O)c2ccc4c(c2)OCCN4C)CC3)c(C)c1	ALDH1A1 inh inconclusive (no result: PNC assembly inh, HTT aggregate)
COc1ccc(Oc2ncc3ncc(=O)n(Cc4cccs4)c3n2)cc1	ALDH1A1 inh inconclusive (no result: PNC assembly inh, HTT aggregate)
Clc1ccccc1CSc1ncn(-c2ccccc2)n1	HPGD inh 18µM
COc1ccc(CNC(=O)C/C(C)=N/NC(=O)C(c2ccccc2)c2ccccc2)cc1	ALDH1A1 inh 22.4µM
Cc1cccc(/C=N\NC(=O)c2ccc(Cl)cc2)c1O	HTT aggregate 0.45µM (no result: HPGD inh, PNC assembly inh)
CNc1nc(CCN2C(=O)c3ccccc3C2=O)cs1	ALDH1A1 inh inconclusive
Cc1cc(N)c2cc(OCCOc3ccc4nc(C)cc(N)c4c3)ccc2n1	ALDH1A1 inh inconclusive (no result: HTT ATP protect, PNC assembly inh, HTT aggregate)
CC(C)Cn1c(N)c(C(=O)COC(=O)c2cc(F)cc(F)c2)c(=O)n(C)c1=O	none (no result: HPGD inh, PNC assembly inh)
C[C@H]1Cc2c(-c3ccccc3)nc3c(c2CO1)CN(C(=O)c1cccnc1)CC3	none (no result: PNC assembly inh, HTT aggregate)
CN(C)c1cccc(C(=O)N/N=C/c2ccsc2)c1	none (no result: HTT ATP protect)
Fc1ccc(NC(=S)NCc2cccnc2)cc1	none (no result: HPGD inh, PNC assembly inh)
CCOC(=O)c1ccc(-n2c(O)c(/C=N/NC(=O)C3COc4ccccc4O3)c3ccccc3c2=O)cc1 (centres undefined)	HPGD inh inconclusive, HTT aggregate 18µM
COc1ccc(CSc2nnc(C)n2N)cc1[N+](=O)[O-]	ALDH1A1 inh 12.6µM (no result: HPGD inh, PNC assembly inh)
CC1CCN(S(=O)(=O)c2cccc(C(=O)N(Cc3ccccc3)c3ccccn3)c2)CC1	HTT aggregate 11µM (no result: HPGD inh, PNC assembly inh)
O=C(/C=C/c1c(F)cccc1Cl)NCc1ccco1	HPGD inh 10µM, PNC assembly inh inconclusive, ALDH1A1 inh inconclusive
O=C(N/N=C/c1ccc(O)cc1O)c1cc(-c2ccccc2)n[nH]1	ALDH1A1 inh inconclusive (no result: HTT ATP protect, PNC assembly inh, RGS12 GoLoco inh, HTT aggregate)
COc1ccc(CNC(=O)C(c2cccs2)N(C(=O)c2csnn2)C2CC2)cc1 (centres undefined)	HTT ATP protect 25µM
CCOC1=NC(C(=O)O)c2ccccc2/C(=C(/C)Cl)N1 (centres undefined)	ALDH1A1 inh 4µM
O=C(NC(=S)Nc1cccc(F)c1)c1cccc([N+](=O)[O-])c1	none (no result: HPGD inh, PNC assembly inh, ALDH1A1 inh)
CC(NC(=S)Nc1ccc([N+](=O)[O-])cc1)c1ccncc1 (centres undefined)	ALDH1A1 inh 20µM (no result: HPGD inh, PNC assembly inh)
O=C(COc1ccc(S(=O)(=O)N2CCCCC2)cc1)NCc1ccncc1	ALDH1A1 inh 22.4µM
O=C(O)CCCCCC[C@@H]1C(=O)NC(=O)N1CC[C@@H](O)C1CCCCC1	none (no result: HPGD inh, PNC assembly inh, RGS12 GoLoco inh, HTT aggregate, ALDH1A1 inh)
Cc1cccc(NC(=O)NCCN2C(=O)C3C4C=CC(C4)C3C2=O)c1 (centres undefined)	PNC assembly inh inconclusive, ALDH1A1 inh inconclusive
COc1ccc2cc(C(=O)OC(C)C)sc(=O)c2c1OC	HPGD inh inconclusive, ALDH1A1 inh 5.01µM
O=C(/C=C/c1c(F)cccc1Cl)c1ccc(F)cc1	HPGD inh 12.6µM
N#C[C@H]1CN[C@H](N)N[C@@H]1N	none (no result: PNC assembly inh, HTT aggregate)
COC(=O)c1ccc(-n2c(C)cc(C(=O)CCl)c2C)cc1	HTT aggregate inconclusive, ALDH1A1 inh 0.447µM (no result: HPGD inh, PNC assembly inh)
Cc1cc(Cl)ccc1OC(C)C(=O)Nc1ccccc1N1CCOCC1 (centres undefined)	PNC assembly inh -104, HTT aggregate inconclusive
CCCc1[nH]n(-c2ccc([N+](=O)[O-])cc2)c(=O)c1C=NCCCn1ccnc1	none (no result: HPGD inh, PNC assembly inh)
C=CCn1c(=S)[nH]c2sc3c(c2c1=O)CCC3	HPGD inh 32µM, PNC assembly inh -109, ALDH1A1 inh 11µM
COCCNc1nnnc2c1sc1nc(N3CCOCC3)c3c(c12)CCCC3	HTT aggregate inconclusive (no result: HPGD inh, PNC assembly inh)
CC(=O)c1ccc(NS(=O)(=O)Cc2ccccc2)cc1	HPGD inh 25.1µM
COc1ccccc1O	none (no result: PNC assembly inh)
Cc1cnn(C(=S)NCC2CCCO2)c1 (centres undefined)	ALDH1A1 inh inconclusive
CCCc1[nH]nc2c1C(c1cccc(OC)c1)C(C#N)=C(N)O2 (centres undefined)	ALDH1A1 inh 20µM
COc1ccc(-c2cc(C(=O)NNC3=NCCC3)c3c(C)nn(-c4ccccc4)c3n2)cc1	none (no result: HPGD inh, PNC assembly inh)
O=C(Oc1ccc2c(-c3ccccc3)cc(=O)oc2c1)c1cccs1	HPGD inh inconclusive, ALDH1A1 inh 11µM
COC(=O)[C@@]1(Cc2ccccc2)[C@H]2c3cc(C(=O)N(C)C)n(Cc4c(CO)[nH]cc(C)c4=O)c3C[C@H]2CN1C(=O)c1ccccc1	none (no result: PNC assembly inh, HTT aggregate)
Cc1ccc(C(=O)NNC(=O)/C=C\C(=O)O)cc1	HTT aggregate inconclusive (no result: HPGD inh, PNC assembly inh, ALDH1A1 inh)
O=C(Nc1ccc(Cc2ccncc2)cc1)c1ccc(S(=O)(=O)N2CCCC2)cc1	HTT aggregate 11.2µM, ALDH1A1 inh 14.1µM (no result: HTT ATP protect, HPGD inh, PNC assembly inh)
O=C(c1cc2ccccc2c(=O)o1)N1CCCc2ccccc21	ALDH1A1 inh 4.5µM
C=CCSc1nnc(NC(=O)CSc2nc3ccccc3[nH]2)s1	HPGD inh inconclusive
